High-throughput results deposited in PubChem BioAssay by National Center for Advancing Translational Sciences (NCATS).
Shown are actives, neighbours in structure and some others; about 7.9% of the full set was active somewhere.
SW480 rereplic: inducers of DNA re-replication in SW480 colon cancer cells. Potency, µM (doses to about 46.1 µM), for inactives: top-dose re-replication activation, hits mostly activators. 340,000 compounds, 1.8% hits. AID 624297. SW480 DNA re-replication, Hoechst DNA content imaging, 48 h; further: % of control where 0% means no effect; nearly all actives have a fitted effect of over 55% in size
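Readout is total intensity of Hoechst-stained nuclei, excited at 405 nm and collected at 500-530 nm. Compound treatment lasted 48 hr at 37 C in 5% CO2 before staining.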
HT1080-NT tox: kills 2HG-producing HT-1080-NT fibrosarcoma cells. AID 686970. HT-1080-NT fibrosarcoma viability, CellTiter-Glo ATP luminescence, 48 h. Potency, µM (highest dose often 46.1 µM), without a hit: at the top dose activity, negative = less viability, actives largely listed as cytotoxic. 360,000 compounds, 1.6% hits;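 further: NT is the 2HG producing partner of a matched IDH1 knockdown line; 0% = DMSO-treated cells and -100% = media-only wells without cells; nearly all actives have a fitted effect of over 55% in size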
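Fibrosarcoma NT cells, 750 per well in 5% FBS RPMI, were exposed to compound for 48 hours. Viability: CellTiter-Glo luminescence.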
KB-V1 MDR tox: kills drug-selected multidrug resistant KB-V1 cells | 400,000 compounds, 3.4% hits | AID 1347076 | Potency, µM (top dose mostly 46.1 µM), actives largely listed as cytotoxic | KB-V1 MDR cells viability, CellTiter-Glo, 72 h; further: on the % scale 0 is the no-effect control and ±100 the full control effect; nearly all actives have a fitted effect of over 60% in size
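KB-V1, DMEM (no phenol red) + 10% FBS; cpd pin-transferred, titration series; 72 h, 37 degrees C; CellTiter-Glo, luminescence. Data normalized, curve-fit.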
MCF10A rerep: inducers of DNA re-replication in MCF 10A breast cells | MCF 10A DNA re-replication, Hoechst nuclear intensity, 48 h | Potency, µM (series often up to 46.1 µM), without a hit: top-dose activity, positive = re-replication, hits mostly activators | 350,000 compounds, 2.9% hits | AID 624296; further: % of control where 0% means no effect; nearly all actives have a fitted effect of over 50% in size
KB-3-1 tox: kills parental KB-3-1 adenocarcinoma cells | KB-3-1 viability, CellTiter-Glo ATP luminescence, 72 h | AID 1347075 | Potency, µM (series often up to 46.1 µM), actives largely listed as cytotoxic | 400,000 compounds, 1.4% hits; further: on the % scale 0 is the no-effect control and ±100 the full control effect; nearly all actives have a fitted effect of over 60% in size
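KB-3-1 cells, DMEM (no phenol red) + 10% FBS; compound by pin transfer, 72 h, 37 °C. Readout: CellTiter-Glo luminescence after 10 min. Data normalized, curve-fitted.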
HT1080 IDH1KD tx: kills HT-1080 cells with IDH1 knockdown. Potency, µM (series often up to 46.1 µM), for inactives: top-dose activity, negative = toxicity, most hits filed as cytotoxic. HT-1080 IDH1 knockdown viability, ATP luminescence, 48 h. 360,000 compounds, 2% hits. AID 686971;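 further: 0% = DMSO wells and -100% = cell-free medium wells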
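Using the IDH1-knockdown HT-1080 line run in the same batch and compound series as the NT line, viability after 48 h at 37 °C was determined by CellTiter-Glo luminescence and expressed as % activity.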
Starred values were filed as active, the others as inactive; i = inactive; ? = inconclusive; . = no result given; ! = not active in a repeat; [ ] = another dose, or the depositor's remark. The call rests on the fitted dose curve; in most records, active means well fitted curve in the direction sought with a large enough effect; inconclusive means small, poorly fitted or top-dose-only effect, or another doubt; inactive means no such curve, though single readings can be large; an effect the other way counts as inactive or inconclusive. Potency means the concentration at half of the fitted maximal effect.

SMILES | SW480 rereplic | HT1080-NT tox | KB-V1 MDR tox | MCF10A rerep | KB-3-1 tox | HT1080 IDH1KD tx
Cc1ccc(C)c(S(=O)(=O)N2CCN(C(=O)CCC(=O)NCc3ccc(Cl)cc3Cl)CC2)c1 | -17% | -7%[9.24 µM] | i | 21µM* | i | -19%
CC(=O)NCCNC(=O)C1Cc2c(-c3cccc(NC(C)=O)c3)ccnc2O1 (configuration not stated) | . | ? | i | . | i | 27%
O=C(O)C1CCC(=O)N1Cc1ccc(F)cc1 (configuration not stated) | 10% | 0% | i | 16µM* | i | 13%
COC(=O)CSc1nc2sc3c(c2c(=O)n1-c1ccccc1)CCN(C)C3 | -2%[9.22 µM] | -1% | i | 15% | i | -4%
c1ccc(CCNc2nc3ccccc3s2)cc1 | -3% | ? | 18µM* | ? | i | ?
NS(=O)(=O)c1cccc(Nc2nc3ccccc3nc2NS(=O)(=O)c2ccc(Cl)cc2)c1 | -4% | 18µM* | i | ? | i | 21µM*
CC[C@@H]1C(c2ccc(F)cc2)=NN(c2ccc(Br)cc2)[C@H]1C(=O)N1CCOC1=O | 0.58µM* | -16% | i | 16µM* | i | -23%
O=C(Nc1cccc(Cl)c1)c1ccc(F)c(S(=O)(=O)N2CCN(c3ccccn3)CC2)c1 | 0% | -19% | ? | 23µM*! | ? | ?
CSCCC(NC(C)=O)C(=O)OCC(=O)N(c1ccccc1)c1ccccc1 (configuration not stated) | -1% | 20% | i | 20% | i | 24%
Cc1ccc(C)c(N2CCN(C(=O)C3CCCCN3S(=O)(=O)c3ccc(F)cc3)CC2)c1 (configuration not stated) | 5% | -1% | 2.6µM* | 19% | ? | -11%
CC(C)(C)NCC(O)COc1ccccc1C(C)(C)C (configuration not stated) | ? | -27% | i | 3% | i | ?
COc1ccccc1CCNC(=O)c1cc(-c2ccncc2)nc2ccc(Br)cc12 | ? | 1% | ? | ? | i | -4%
CCc1ccc(S(=O)(=O)Nc2ccc3oc(C)c(C(=O)OCCOC)c3c2)cc1 | . | . | i | . | i | .
Cc1ccc(S(=O)(=O)c2cc3ccccc3oc2=O)cc1 | -10% | -23% | i | ? | ? | ?
COc1ccccc1-c1cc(NC=O)c2ncc(-c3ccc(F)cc3)n2c1 | . | ? | 9.2µM* | . | 16µM* | 18µM*
COc1cccc(NC(=O)c2oc3ccc(S(=O)(=O)N4CCCCCC4)cc3c2C)c1 | . | . | i | . | i | .
CCOc1ccc(Cl)cc1S(=O)(=O)n1cnc2ccccc21 | 1% | 11µM* | 4.5µM* | 7.9µM* | ? | 11µM*
CCn1c(SCC(=O)N/N=C/C=C\c2ccccc2[N+](=O)[O-])nc2ccccc21 | -1% | 8% | 7.3µM* | 15% | ? | -24%
c1ccc(-c2csc(N3CCOCC3)n2)cc1 | 2% | 25% | i | 10% | i | -1%
C[n+]1c(/C=C/c2ccc(O)cc2)ccc2ccccc21 | -1% | -7% | ? | -1% | ? | -5%
O=C(O)c1ccc(C(=O)c2ccc3c(c2)C(=O)N(Cc2ccco2)C3=O)cc1 | -1% | 27% | i | 0% | i | 17%
CCN(Cc1nc2cc(Cl)ccc2c(=O)[nH]1)C(=O)c1nn(C)c(=O)c2ccccc12 | -3% | -12% | 18µM* | -2% | i | -4%
CC(=O)c1ccc(NC(=O)C(C)OC(=O)CCN=C2NS(=O)(=O)c3ccccc32)cc1 (configuration not stated) | -2% | 0% | i | 23% | i | 11%
COc1cccc(C(=O)NCCS(=O)(=O)N2CCCC(C)C2)c1 (configuration not stated) | . | 3% | i | . | i | 6%
Nc1nonc1-n1nnc(C(=O)N/N=C/c2ccccc2Cl)c1-c1ccccc1 | 0% | 2% | i | ? | i | 2%
SMILES | SW480 rereplic | HT1080-NT tox | KB-V1 MDR tox | MCF10A rerep | KB-3-1 tox | HT1080 IDH1KD tx
COc1ccc(-c2cc(C(=O)NNC(=O)c3csc(N4CCOCC4)n3)c3ccccc3n2)cc1OC | -385% | -13% | i | ? | i | -14%
COc1cccc(Nc2nc(-c3cccs3)nc3ccccc23)c1 | ? | 16µM* | ? | ? | i | ?
Cn1c(Cn2nnc3ccccc32)nnc1SCC(=O)N1c2ccccc2CCc2ccccc21 | 11% | 1% | ? | -3% | i | 2%
Cc1ccc(NC(=O)c2cc(NC(=O)CCCC(=O)O)ccc2Cl)cc1Cl | -4% | -1% | i | 0% | i | -4%
COc1ccc(S(=O)(=O)N(C)CC(=O)Nc2ccc3c(c2)OCO3)cc1 | 9% | -5% | i | -2% | i | -1%
COC(=O)C1=CN(C(C)c2ccccc2)C=C(C(=O)OC)C1c1cc(OC)c(OC)c(OC)c1 (configuration not stated) | 21µM* | -26% | i | ? | i | -14%
Cc1ccc(NC(=O)NCC2CCN(Cc3cccc(Cl)c3)CC2)cc1Cl | -6% | 12µM* | ? | ? | ? | -13%
O=C(Cc1ccccc1C(=O)O)Nc1cccc2ccccc12 | -1% | -3% | i | 0% | i | -7%
O=C(CNc1ccccc1Cl)Nc1cc(S(=O)(=O)N2CCOCC2)ccc1Cl | 5% | -4% | i | -3% | i | 0%
CCCCN1C=C(C(=O)OC)C(c2ccccc2C(F)(F)F)C(C(=O)OC)=C1 | 9.2µM* | 10% | i | 2.9µM* | i | 15%
COc1ccccc1NC(=O)c1ccccc1NC(=O)c1ccccc1C(=O)O | -4% | 1% | ? | 13% | i | -6%
CCOC(=O)c1cccc(NC(=O)CSc2nc3ccccc3c(=O)n2CC)c1 | -8% | 19% | 2.3µM* | 4% | i | -3%
Nc1cc(S(=O)(=O)Nc2ccc(Cl)cc2)ccc1N1CCOCC1 | 4% | ? | ? | ? | 23µM* | -12%
COc1ccc(Nc2nc(-c3cccs3)cs2)c(OC)c1 | -14% | -4% | i | 16% | i | -4%
Clc1ccc(Nc2ncnc3ccc(Br)cc23)cc1 | 0% | ? | 10µM* | ? | i | ?
CSS(=O)(=O)c1cccc2cccnc12 | ? | -12% | i | 18µM* | i | -4%
COc1cccc(CNC(=O)Cc2ccc(-n3c(=O)[nH]c4ccccc4c3=O)cc2)c1 | ? | ? | ? | ? | 4.1µM* | ?
CC(C)CNC(=O)C1CCN(S(=O)(=O)c2ccc3c(c2)OCCO3)CC1 | -10% | 3% | i | -6% | i | 4%
O=C(NC1CCCC1)c1ccc2nc(-c3ccco3)c(-c3ccco3)nc2c1 | ? | -21% | i | ? | ? | -17%
